{"source": "PubChem BioAssay (Tox21)", "note": "Inconclusive results are not listed. More than one record can exist for a structure, and the calls need not agree. Calls of active or inactive are those of the source. The call rests on the fitted dose curve. On the % scale 0 is the no-effect control and ±100 the full control effect; potency means the concentration at half of the fitted maximal effect.", "data": [{"biological_target": "Acetylcholinesterase (Homo sapiens) (UniProt P22303)", "sequence (P22303 whole entry, looked up)": "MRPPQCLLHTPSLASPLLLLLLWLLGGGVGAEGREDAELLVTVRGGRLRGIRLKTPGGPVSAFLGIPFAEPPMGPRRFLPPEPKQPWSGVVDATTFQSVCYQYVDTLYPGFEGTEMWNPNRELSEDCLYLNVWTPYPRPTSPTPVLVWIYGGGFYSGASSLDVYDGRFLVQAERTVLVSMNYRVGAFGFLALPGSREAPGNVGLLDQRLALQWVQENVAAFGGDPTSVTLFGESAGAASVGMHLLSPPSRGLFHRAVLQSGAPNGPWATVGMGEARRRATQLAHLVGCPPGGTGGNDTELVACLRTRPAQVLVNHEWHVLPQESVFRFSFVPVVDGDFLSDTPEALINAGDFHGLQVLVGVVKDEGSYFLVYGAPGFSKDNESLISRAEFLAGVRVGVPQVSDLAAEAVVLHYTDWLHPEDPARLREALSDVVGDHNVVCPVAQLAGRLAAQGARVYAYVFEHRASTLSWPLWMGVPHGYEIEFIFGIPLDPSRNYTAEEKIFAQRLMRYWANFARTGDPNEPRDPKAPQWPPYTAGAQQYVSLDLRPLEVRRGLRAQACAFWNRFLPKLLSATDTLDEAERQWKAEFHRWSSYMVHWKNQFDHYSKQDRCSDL", "experiment": "Acetylcholinesterase (AChE) small molecule antagonists: colormetric cell-based qHTS assay (AID 1347395); further: nearly all actives have a fitted effect of over 30% in size", "conditions": "SH-SY5Y cells AChE activity, colorimetric (Ellman); series mostly up to 115 µM; activity, negative = inhibition: at the top concentration", "summary_of_the_method": "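Cells (SH-SY5Y, 2,000 per well) are seeded and left overnight at 37 C. Compound is added for 30 min, then DTNB and acetylthiocholine for a further 90 min at 37 C before absorbance-based thiocholine detection.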", "values": [{"compound": "Cc1cccc(OCCOc2cccc(C)c2)c1", "activity, negative = inhibition": "3.67% (inactive)"}, {"compound": "CCOC(=O)COc1ccc2c(C)c(CCN(CC)CC)c(=O)oc2c1Cl", "Potency": "13.8 µM (active)"}, {"compound": "CC1(C)O[C@@H]2C[C@H]3[C@@H]4C[C@H](F)C5=CC(=O)C=C[C@]5(C)[C@H]4[C@@H](O)C[C@]3(C)[C@]2(C(=O)CO)O1", "activity, negative = inhibition": "1.83% [at 52.9 µM] (inactive)"}, {"compound": "CCCCOCCOCCOCCCC", "activity, negative = inhibition": "0.9% (inactive)"}, {"compound": "CCC(=O)/C=C/C1C(C)=CCCC1(C)C", "note": "(stereo not given)", "Potency": "inactive"}, {"compound": "Nc1cc(Cl)c([N+](=O)[O-])cc1O", "activity, negative = inhibition": "10.2% (inactive)"}, {"compound": "C=C(C)C1CC=C(C)C(OC(C)=O)C1", "note": "(stereo not given)", "Potency": "inactive"}, {"compound": "CCCCOCCO", "Potency": "inactive"}, {"compound": "CC(=O)NCCO", "activity, negative = inhibition": "4.35% (inactive)"}, {"compound": "CCCCCCCO", "Potency": "inactive"}, {"compound": "CC(C)c1ccc2ncccc2c1", "activity, negative = inhibition": "0.203% (inactive)"}, {"compound": "C=CC(C)(CCC=C(C)C)OC(=O)c1ccccc1", "note": "(stereo not given)", "activity, negative = inhibition": "-0.0658% (inactive)"}, {"compound": "O=S(=O)(O)c1ccc(O)c2ncccc12", "activity, negative = inhibition": "1.88% (inactive)"}, {"compound": "Cc1ncc(CO)c(CN)c1O", "activity, negative = inhibition": "1.26% [at 52.9 µM] (inactive)"}, {"compound": "CC(C)CC(C)(N)C#N", "note": "(stereo not given)", "activity, negative = inhibition": "-3.15% (inactive)"}, {"compound": "C[C@]12CC[C@@H]3c4ccc(O)cc4CC[C@H]3[C@@H]1CC[C@H]2O", "Potency": "inactive"}, {"compound": "COC(=O)c1ccccc1C", "activity, negative = inhibition": "1.61% (inactive)"}, {"compound": "C=C(C)CNCC", "Potency": "inactive"}, {"compound": "CCCCNS(=O)(=O)c1ccccc1", "Potency": "inactive"}, {"compound": "CCCOC(=O)c1ccc(C(=O)OCCC)nc1", "activity, negative = inhibition": "-5.56% (inactive)"}, {"compound": "C=C(C)C(=O)OCCN(C)C", "activity, negative = inhibition": "0.0974% (inactive)"}, {"compound": "Nc1nc2c(ncn2CCC(CO)CO)c(=O)[nH]1", "activity, negative = inhibition": "0.264% [at 52.9 µM] (inactive)"}, {"compound": "CCC(C)(C)CC", "activity, negative = inhibition": "1.08% (inactive)"}, {"compound": "CCOC(=O)c1ccc(N)cc1", "Potency": "inactive"}, {"compound": "O=C(O)Cc1cccc2ccccc12", "Potency": "inactive"}, {"compound": "COCc1c(C(C)C)nc(C(C)C)c(/C=C/[C@@H](O)C[C@@H](O)CC(=O)O)c1-c1ccc(F)cc1", "activity, negative = inhibition": "1.59% [at 52.9 µM] (inactive)"}, {"compound": "O=C(O)CN(CCOCCOCCN(CC(=O)O)CC(=O)O)CC(=O)O", "activity, negative = inhibition": "-1.41% [at 0.435 µM] (inactive)"}, {"compound": "CC1(C)S[C@@H]2[C@H](NC(=O)[C@H](N)c3ccccc3)C(=O)N2[C@H]1C(=O)O", "Potency": "inactive"}, {"compound": "Oc1ccc(/C=C/c2cc(O)cc(O)c2)cc1", "Potency": "inactive"}, {"compound": "CCCCN(CCCC)CCC(O)c1cc2c(Cl)cc(Cl)cc2c2cc(C(F)(F)F)ccc12", "note": "(stereo not given)", "activity, negative = inhibition": "-2.88% [at 52.9 µM] (inactive)"}, {"compound": "Cc1ccc(N)c(S(=O)(=O)O)c1", "Potency": "inactive"}, {"compound": "Nc1cc(Cl)c(N)c(Cl)c1", "Potency": "79 µM (active) and inactive"}, {"compound": "O=C(O)c1ccc2c(c1)C(=O)OC2=O", "Potency": "inactive"}, {"compound": "O=C1OCCO1", "activity, negative = inhibition": "-0.273% (inactive)"}, {"compound": "CC1(C)[C@H]2CC[C@]1(C)[C@H](O)C2", "activity, negative = inhibition": "2.63% (inactive)"}, {"compound": "CC(=O)O[C@H]1CC[C@@]2(C)C(=CC[C@@H]3[C@@H]2CC[C@]2(C)C(C(C)=O)=CC[C@@H]32)C1", "activity, negative = inhibition": "-1.94% [at 52.9 µM] (inactive)"}, {"compound": "O=S(=O)(O)c1cccc(S(=O)(=O)O)c1", "activity, negative = inhibition": "0.0559% (inactive)"}, {"compound": "CC1(C)O[C@@H]2C[C@H]3[C@@H]4CCC5=CC(=O)C=C[C@]5(C)[C@H]4[C@@H](O)C[C@]3(C)[C@]2(C(=O)CO)O1", "activity, negative = inhibition": "3.43% [at 52.9 µM] (inactive)"}, {"compound": "COCCC(=O)OC", "activity, negative = inhibition": "-1.01% (inactive)"}, {"compound": "CC(=O)CCc1ccccc1", "Potency": "inactive"}]}]}
